For this test, the target named is T1, ETS1 (UniProt P14921).
T1 sequence: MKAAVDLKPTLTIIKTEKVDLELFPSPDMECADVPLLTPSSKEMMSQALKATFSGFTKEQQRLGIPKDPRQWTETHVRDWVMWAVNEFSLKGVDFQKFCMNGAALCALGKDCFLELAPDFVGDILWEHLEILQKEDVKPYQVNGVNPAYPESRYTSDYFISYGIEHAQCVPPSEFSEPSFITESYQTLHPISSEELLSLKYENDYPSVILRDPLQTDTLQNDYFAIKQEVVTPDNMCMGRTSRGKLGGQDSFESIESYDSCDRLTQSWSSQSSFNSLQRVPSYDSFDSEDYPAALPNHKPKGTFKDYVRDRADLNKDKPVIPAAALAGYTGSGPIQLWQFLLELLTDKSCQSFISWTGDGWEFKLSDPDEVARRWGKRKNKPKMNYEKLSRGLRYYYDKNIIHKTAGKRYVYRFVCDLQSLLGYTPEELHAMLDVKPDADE
Briefly: ETS1 binding intensity (PBM fluorescence), ETS1 alone (arbitrary fluorescence units); higher = stronger binding. To be noted: ETS1 concentration 1 nM; RUNX1 concentration 0 nM.
In turn, CAAAGGTTAAATGCAGGATGTGGTTTCTGCAGACTC had an ETS1 binding intensity of 2750. The value for GGGACGGGGAGGGCAGGATGTGGTCGCTCTTCCCTC was 3320. Then GGGGGAGTTTTCGGAAGCGCTAACCGCGTTGGGGCC, with 365. For ATACTGAGTCATTTCCTGTGGTGTTATTGTGTTGTA, the ETS1 binding intensity was 1760. In turn, CTCTCCACCTCCTTCCGACCAGGACCGCACCCCCCC showed an ETS1 binding intensity of 986. On to GCGAAAGGAACTTCCTTTGCATGCGGTCAGAGTGCT, for which the ETS1 binding intensity came to 477.

GACTATGTGCTTCCGGTCTCCAATACCGCAGGAGGG registered an ETS1 binding intensity of 4950. As to AATAAAGCTACAGACTTCCGCCCACAGGTCGCCGCT, the ETS1 binding intensity was 1020. Sequence ACCGCCGGAAGTTTCTGCCGCGGCTTTGCGGGGACG showed an ETS1 binding intensity of 3320. In the case of GTTCTCCACATCCTGTTCCGTAGCTGTGGTGCACCG, the ETS1 binding intensity stood at 1600.

For the sequence ACCAGAAGCACTGCAGGATGTGGTATCAAGACGCCT, the ETS1 binding intensity is 2250.

GTGGGAGCGGAAGCCTGAGCGGCCTGCGGCCTCCGG: the ETS1 binding intensity was determined as 863. On to GTTAGAGGAAGAGGAAGCGGTCAAGAGATCGTCACA, for which the ETS1 binding intensity was 956. On to CTTCTTTCCAGAGGATGTGGCTTCAGCGGGAGAGCT, for which the ETS1 binding intensity was found to be 1250. The sequence GTTCTTATCCTGTGGCTCGTTTGTGGTTACTGACAT gave an ETS1 binding intensity of 425.

GGGGCTGGGAAAGGATGTGGTAAGGGCCAGTCAGTC had an ETS1 binding intensity of 884. In turn, ATCAGAGCGGAAATCTCAGTCTTGTGTGGGGACCTG showed an ETS1 binding intensity of 1960. Sequence CTGCTTCCGGCCCCGGGGTTCGCTACCCCACAATCC registered an ETS1 binding intensity of 1210.

Take ACCTCTCTCACTTCCTACCAGAGAACCACAGCCAAG: the ETS1 binding intensity was determined as 538. Then CAGGCCTTTCCTGCTATCGTTTGTGGTTTGAGCAGT, with 429; and TTTCAAAACCCGGAAATGACCGCCAGGCTGGCATCA, with 7800; and TCCAGCGGAAGGGGGCATCTTTGCGGCAGAGGCAGC, with 470. The value for GCCTGAAGGACTTCCGGGAACCGCAAAGCACGGTGT was 1620; that for ATCTTAAGTGTTTCCTGACACCACAAATCCCCAAAC was 501; that for GCCGTGGGTACGACCGGAAGCCGCAGGTGGGTGAAG was 18000.

AAAGAGGAAATCACATACCCGAAAACCACATGCACA came in with an ETS1 binding intensity of 513. Turning to CCGCCGCGCGCCGGATGCTAAGACCGCGATTTCCCC, the ETS1 binding intensity came out at 4180. Sequence CACCAGGACGCAACAGGAAACCACAAAGGCCTGAGA showed an ETS1 binding intensity of 2390.

For GCGCCCGGAAGGAAGGCTGGGGTAGGTTGTGGTTTC, the ETS1 binding intensity worked out at 476. The value for CACCTAAAGCCATTGGGATGTGGTTTCTCTTTTTCA was 388; that for TGGATGGCAAGCAACGGAAACCGCAAACAGGGCTGT was 1700. Consider ACCGGATGCCGGGGCACCGCCAGATGTGGCCACGAG, for which the ETS1 binding intensity is 1500.

Turning to GCCCAGGCAGGAAGCCAGGCGCCCACAGGTTGGCAG, the ETS1 binding intensity came to 990. For TGCGCCGCTTCCGCTGCCCGAGGAAGAGCCGCAGTC, the ETS1 binding intensity was found to be 1090. As to TGGGCAAGATATCCTGGAAGTGGTTAAAAAAAATTA, the ETS1 binding intensity stood at 687. Then CCTCACAGGGACTTCCTTCCCCGCGGTTCAGGAATC, with 444; and GCAACTGAACAGGAAACTAAAAAACCACAACACTTA, with 1400. Then GAAAGCTGCACTATTTCCTGAGGTTAGAGGTTTAAA, with 522. Regarding TTGGTCAGGATGTGGCTGAAGAAGCCACAAGAAAAA, the ETS1 binding intensity was determined as 796. GTGAACTTCCTCCCCCACTGCCTATTTTTACCGCAG came in with an ETS1 binding intensity of 624.

Source of the values: the supplement of paper PMC10681739.
